The text below walks through data of PubChem BioAssay AID1259389 (Center for Chemical Genomics, University of Michigan, 2018).

Structures are written as SMILES. Hit rate of the full screen: of about 100,000 compounds, about 620 (0.62%) were called active. The sample holds actives, similar compounds and a random draw of the others, so the mix is not that of the screen. Values without a mark were called inactive. The calls were made as follows: active = z-score of 3 or more in at least 2 runs; inactive = the rest.

The nature of this experiment: TAR RNA-Tat peptide displacers, HIV-1, primary screen, biochemical, FRET, FAM/TAMRA-labeled Tat (AID 1259389). Particulars: HIV-1 TAR RNA, Tat peptide displacement FRET; active compounds read high.
With `Cc1nn2c3cc(N4CCNCC4)ccc3nc2c2ccccc12`, the z-score is 3.84 (active).

For the compound `C#CCOc1ccc(C2SCC(=O)Nc3n[nH]c(C)c32)cc1OC` (stereo not given), the z-score was 1.62.

Take `CN1CC=C(c2noc(CCC(=O)Nc3ccc(Cl)cn3)n2)CC1`: the z-score is 1.39.

With `C=CCOc1ccc(C2SCC(=O)Nc3n[nH]c(C)c32)cc1` (stereo not given), the z-score was 1.1.

Turning to `CC(C)(C)[C@]1(O)C[C@@H]2OC(=O)C[C@@]23C(=O)O[C@@H]2OC(=O)[C@H](O)[C@]213`, the z-score is 2.75.

In the case of `CCC(CC)n1[nH]c(=O)c2c1NC(=O)CSC2c1ccc(Br)cc1` (stereo not given), the z-score is 0.25.

With `CCC1c2cccn2-c2ccccc2CN1C(=O)Nc1ccc(F)c(Cl)c1` (stereo not given), the z-score is 1.12.

Consider `CC(=O)N[C@H]1CN2CC[C@H](O)[C@@H]2[C@@H](O)[C@@H]1O`, for which the z-score is 0.34.

Take `O=C(O)C1CSC(c2cccnc2)N1` (stereo not given): the z-score is 3.48 (active).

Take `c1ccc2sc(N3CCNCC3)nc2c1`: the z-score is -0.36.
